Source: PubChem BioAssay AID1159580 (chemical genetic matrix, 2015)
The campaign covered roughly 5,500 compounds. About 2,000 (36%) were called active. About 18% were inconclusive and are not listed. Cut-off read from the data, not from the text of the source: active = normalized growth mostly below about 0.91 (no sharp cut-off); inconclusive = no clear call, values can overlap the other calls; inactive = mostly above about 0.92. Some of the results follow.

Assay: chemical genetic growth profiling, strain panel (AID 1159580);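 note: tested at 20 µM; growth read once vehicle control cultures reached saturation at 30 °C; 1 = growth at the plate median or of vehicle wells; lower values mean less growth of the strain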
Settings: growth OD

Measured: normalized growth

CN1CCOC(c2ccccc2)c2ccccc2C1 (configuration not stated)
inactive: S. cerevisiae deletion strains, locus YJR075W, strain HOC1, active compounds read low 0.992 | S. cerevisiae deletion strains, locus YKL009W, strain mrt4, active compounds read low 0.956 | S. cerevisiae deletion strains, locus YKL068W, active compounds read low 1.01 | S. cerevisiae deletion strains, locus YKL085W, strain MDH1 (second series), active compounds read low 0.996 | S. cerevisiae deletion strains, locus YKL085W, strain MDH1, active compounds read low 0.996 | S. cerevisiae deletion strains, locus YKL160W, strain elf1, active compounds read low 0.993 | S. cerevisiae deletion strains, locus YKL190W, strain CNB1, active compounds read low 1 | S. cerevisiae deletion strains, locus YKR001C, strain vps1, active compounds read low 1.03 | S. cerevisiae deletion strains, locus YKR026C, strain gcn3, active compounds read low 0.978 | S. cerevisiae deletion strains, locus YKR091W, strain srl3, active compounds read low 0.984 | S. cerevisiae deletion strains, locus YLL001W, strain dnm1, active compounds read low 0.976 | S. cerevisiae deletion strains, locus YLL026W, active compounds read low 0.99 | S. cerevisiae deletion strains, locus YLL041C, strain sdh2, active compounds read low 0.983 | S. cerevisiae deletion strains, locus YLR027C, strain aat2, active compounds read low 1 | S. cerevisiae deletion strains, locus YLR039C, strain RIC1, active compounds read low 1.01 | S. cerevisiae deletion strains, locus YLR058C, strain SHM2, active compounds read low 1 | S. cerevisiae deletion strains, locus YLR102C, strain apc9, active compounds read low 1.02 | S. cerevisiae deletion strains, locus YLR113W, strain HOG1, active compounds read low 0.997 | S. cerevisiae deletion strains, locus YLR221C, strain rsa3, active compounds read low 0.983 | S. cerevisiae deletion strains, locus YLR258W, strain gsy2, active compounds read low 0.948 | S. cerevisiae deletion strains, locus YLR262C, strain YPT6 (second series), active compounds read low 0.955 | S. cerevisiae deletion strains, locus YLR262C, strain YPT6, active compounds read low 1.02 | S. cerevisiae deletion strains, locus YLR268W, strain sec22, active compounds read low 1.07 | S. cerevisiae deletion strains, locus YLR320W, strain mms22, active compounds read low 0.975 | S. cerevisiae deletion strains, locus YLR330W, strain CHS5, active compounds read low 1.01 | S. cerevisiae deletion strains, locus YLR342W, strain FKS1 (second series), active compounds read low 1.01 | S. cerevisiae deletion strains, locus YLR342W, strain FKS1, active compounds read low 0.982 | S. cerevisiae deletion strains, locus YLR357W, strain rsc2, active compounds read low 0.954 | S. cerevisiae deletion strains, locus YLR370C, strain arc18, active compounds read low 0.982 | S. cerevisiae deletion strains, locus YLR371W, strain rom2, active compounds read low 1.04 | S. cerevisiae deletion strains, locus YLR384C, strain iki3, active compounds read low 0.979 | S. cerevisiae deletion strains, locus YLR418C, strain cdc73, active compounds read low 1.05 | S. cerevisiae deletion strains, locus YML016C, strain PPZ1, active compounds read low 0.999 | S. cerevisiae deletion strains, locus YML032C, strain rad52, active compounds read low 1.03 | S. cerevisiae deletion strains, locus YML120C, strain ndi1, active compounds read low 0.995 | S. cerevisiae deletion strains, locus YML124C, strain tub3, active compounds read low 1.02 | S. cerevisiae deletion strains, locus YMR058W, strain fet3, active compounds read low 1.01 | S. cerevisiae deletion strains, locus YMR078C, strain ctf18, active compounds read low 1.01 | S. cerevisiae deletion strains, locus YMR125W, strain sto1, active compounds read low 0.967 | S. cerevisiae deletion strains, locus YMR129W, active compounds read low 0.999 | S. cerevisiae deletion strains, locus YMR205C, strain PFK2, active compounds read low 0.966 | S. cerevisiae deletion strains, locus YMR223W, strain ubp8, active compounds read low 1.01 | S. cerevisiae deletion strains, locus YMR231W, strain pep5, active compounds read low 0.973 | S. cerevisiae deletion strains, locus YMR263W, strain SAP30, active compounds read low 1.02 | S. cerevisiae deletion strains, locus YMR307W, strain GAS1, active compounds read low 1.15 | S. cerevisiae deletion strains, locus YNL067W, strain RPL9B, active compounds read low 1.02 | S. cerevisiae deletion strains, locus YNL071W, strain lat1, active compounds read low 0.951 | S. cerevisiae deletion strains, locus YNL128W, strain TEP1, active compounds read low 1.01 | S. cerevisiae deletion strains, locus YNL153C, strain GIM3, active compounds read low 1.02 | S. cerevisiae deletion strains, locus YNL183C, strain NPR1, active compounds read low 0.945 | S. cerevisiae deletion strains, locus YNL209W, strain ssb2, active compounds read low 0.981 | S. cerevisiae deletion strains, locus YNL233W, strain BNI4, active compounds read low 1.01 | S. cerevisiae deletion strains, locus YNL248C, strain rpa49, active compounds read low 0.954 | S. cerevisiae deletion strains, locus YNL250W, strain rad50, active compounds read low 1.01 | S. cerevisiae deletion strains, locus YNL271C, strain bni1, active compounds read low 1.02 | S. cerevisiae deletion strains, locus YNL298W, strain CLA4, active compounds read low 1.01 | S. cerevisiae deletion strains, locus YNL307C, strain MCK1, active compounds read low 1.02 | S. cerevisiae deletion strains, locus YNL322C, strain KRE1 (second series), active compounds read low 0.958 | S. cerevisiae deletion strains, locus YNL322C, strain KRE1, active compounds read low 0.941 | S. cerevisiae deletion strains, locus YNR049C, strain mso1, active compounds read low 0.968 | S. cerevisiae deletion strains, locus YNR052C, strain pop2, active compounds read low 1.03 | S. cerevisiae deletion strains, locus YOL006C, strain TOP1, active compounds read low 1.07 | S. cerevisiae deletion strains, locus YOL012C, strain htz1 1.34 | S. cerevisiae deletion strains, locus YOL147C, strain pex11, active compounds read low 1.01 | S. cerevisiae deletion strains, locus YOR001W, strain rrp6, active compounds read low 0.99 | S. cerevisiae deletion strains, locus YOR061W, strain CKA2, active compounds read low 1.01 | S. cerevisiae deletion strains, locus YOR069W, strain VPS5, active compounds read low 1 | S. cerevisiae deletion strains, locus YOR070C, strain gyp1, active compounds read low 0.981 | S. cerevisiae deletion strains, locus YOR080W, strain dia2, active compounds read low 0.989 | S. cerevisiae deletion strains, locus YOR083W, strain WHI5, active compounds read low 0.971 | S. cerevisiae deletion strains, locus YOR106W, strain vam3, active compounds read low 0.963 | S. cerevisiae deletion strains, locus YOR136W, strain idh2, active compounds read low 1.01 | S. cerevisiae deletion strains, locus YOR144C, strain elg1, active compounds read low 1.02 | S. cerevisiae deletion strains, locus YOR184W, strain ser1, active compounds read low 1.02 | S. cerevisiae deletion strains, locus YOR231W, strain MKK1, active compounds read low 0.995 | S. cerevisiae deletion strains, locus YOR265W, strain rbl2, active compounds read low 0.985 | S. cerevisiae deletion strains, locus YOR270C, strain vph1, active compounds read low 0.917 | S. cerevisiae deletion strains, locus YOR290C, strain snf2, active compounds read low 0.966 | S. cerevisiae deletion strains, locus YOR316C, strain cot1, active compounds read low 1.02 | S. cerevisiae deletion strains, locus YPL051W, strain arl3, active compounds read low 0.995 | S. cerevisiae deletion strains, locus YPL055C, strain LGE1, active compounds read low 1 | S. cerevisiae deletion strains, locus YPL078C, strain atp4, active compounds read low 0.979 | S. cerevisiae deletion strains, locus YPL106C, strain sse1, active compounds read low 0.921 | S. cerevisiae deletion strains, locus YPL240C, strain hsp82, active compounds read low 0.969 | S. cerevisiae deletion strains, locus YPL241C, strain CIN2, active compounds read low 1.01 | S. cerevisiae deletion strains, locus YPL256C, strain CLN2, active compounds read low 0.997 | S. cerevisiae deletion strains, locus YPR119W, strain clb2, active compounds read low 1.01 | S. cerevisiae deletion strains, locus YPR141C, strain kar3, active compounds read low 1.01 | S. cerevisiae deletion strains, locus YPR163C, strain tif3, active compounds read low 1.03 | S. cerevisiae deletion strains, locus YPR167C, strain met16, active compounds read low 1.02 | S. cerevisiae deletion strains, strain wtn01, active compounds read low 1.02 | S. cerevisiae strains, strain wild type, active compounds read low 1.01
